The panel holds about 79,000 compounds, 15% with a hit somewhere; the sample as a whole holds those more often. Active and inactive are the calls of the source. No stated cut-off is given here; in the data, active means growth inhibition above about 70%; inactive means the rest.

This experiment can be described thus: NCI Yeast Anticancer Drug Screen. Data for the rad14 strain (AID 159).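 Further: 0% = growth of vehicle-treated control cultures.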 The settings on record: S. cerevisiae rad14 strain growth inhibition, stronger effect = higher value. As for the experimental part: Growth inhibition of yeast strains with defined genetic alterations is measured as a screen for potential anti-cancer activity. Selected strains with alterations in DNA damage repair or cell cycle control were exposed to compounds and growth inhibition was measured relative to vehicle treated controls. The strain used in this assay is rad14

With `C=C1CC(Cn2cc(Br)c(=O)[nH]c2=O)(c2ccc(-c3ccccc3)cc2)OC1=O` (stereo not given), the growth inhibition is, setting by setting: (at 1.2 µM) 5% (inactive); (at 3.7 µM) 15% (inactive); (at 11.0 µM) 27% (inactive); (at 33.0 µM) 41% (inactive); (at 100.0 µM) 96% (active).

On to `Cc1c(C(=O)C(=O)c2ccccc2)c(C)c(C(=O)C(=O)c2ccccc2)c(C)c1C(=O)C(=O)c1ccccc1`, for which the growth inhibition runs as follows: (at 1.2 µM) -2% (inactive); (at 3.7 µM) -3% (inactive); (at 11.0 µM) -4% (inactive); (at 33.0 µM) -8% (inactive); (at 100.0 µM) -13% (inactive).

As to `O=C1C=CC(=O)c2c(O)c(Nc3ccc(OC(F)(F)F)cc3)c(Cl)c(O)c21`, the growth inhibition is 2% (inactive) (at 1.2 µM); 4% (inactive) (at 3.7 µM); 6% (inactive) (at 11.0 µM); 32% (inactive) (at 33.0 µM); 92% (active) (at 100.0 µM).

Take `CN(C)c1nc2sc3c(c2c(=O)o1)CCCC3`: the growth inhibition (at 1.2 µM) is 1% (inactive); the growth inhibition (at 3.7 µM) is -3% (inactive); the growth inhibition (at 11.0 µM) is 3% (inactive); the growth inhibition (at 33.0 µM) is 27% (inactive); the growth inhibition (at 100.0 µM) is 45% (inactive).

For the molecule `O=C(CC(=O)n1nc(-c2ccccc2)c(N=Nc2ccccc2C(=O)O)c1-c1ccccc1)Nc1ccc(Cl)cc1`, the growth inhibition (at 1.2 µM) is -1% (inactive); the growth inhibition (at 3.7 µM) was 2% (inactive); the growth inhibition (at 11.0 µM) was 3% (inactive); the growth inhibition (at 33.0 µM) is 3% (inactive); the growth inhibition (at 100.0 µM) is 29% (inactive).

`CC[n+]1ccc2c(C)c3[nH]c4ccc(O)cc4c3c(C)c2c1`: the growth inhibition was -22% (inactive) (at 1.2 µM); -10% (inactive) (at 3.7 µM); -23% (inactive) (at 11.0 µM); -20% (inactive) (at 33.0 µM); -10% (inactive) (at 100.0 µM).

For `Cc1ccc(S(=O)(=O)Oc2cc(Cl)c(Cl)cc2Cl)cc1`, the growth inhibition was -4% (inactive) (at 1.2 µM); 4% (inactive) (at 3.7 µM); 2% (inactive) (at 11.0 µM); -7% (inactive) (at 33.0 µM); 2% (inactive) (at 100.0 µM).

On to `CCCCCCCCC/C=C/C=C/C(=O)NCC(=O)NC1C(O)C(O)C(Nc2ncnc3nc[nH]c23)OC1C(O)CO` (stereo not given), for which the growth inhibition was -17% (inactive) (at 1.2 µM); -5% (inactive) (at 3.7 µM); -8% (inactive) (at 11.0 µM); 8% (inactive) (at 33.0 µM); 51% (inactive) (at 100.0 µM).

The values are drawn from PubChem BioAssay (NCI).
